The list is not random: actives were taken first. Their share in the collection is about 4.6%.
D1 ag: agonists of human D1 dopamine receptor | actives 1% (n = 360,000) | HEK293 T-REx D1 cells, calcium flux, agonist mode | AID 504660 | activation, % at 2 µM | P21728; further: 0% is about no effect
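Agonism was scored from calcium flux recorded over 180 s (1 read/s) after pintool compound addition, following a 10-cycle baseline. Cells were inducible force-coupled HEK293 TREx D1, plated overnight at 30 C and loaded with no-wash calcium dye.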
D1 potentiator: potentiators of human D1 dopamine receptor; AID 504651; HEK293 TREx D1 cells, calcium flux, dopamine EC20 potentiation; potentiation, % at 10 µM; actives 0.036% (n = 360,000); in the data active means potentiation above about 30%; further: 0% is about no effect
TRHR ag: agonists of human TRH receptor; actives 0.18% (n = 360,000); activation, % at 2 µM; P34981; TRHR cells, calcium flux fluo-8, FDSS agonist mode; further: 0% is about no effect
Target sequence (P34981 whole entry, looked up): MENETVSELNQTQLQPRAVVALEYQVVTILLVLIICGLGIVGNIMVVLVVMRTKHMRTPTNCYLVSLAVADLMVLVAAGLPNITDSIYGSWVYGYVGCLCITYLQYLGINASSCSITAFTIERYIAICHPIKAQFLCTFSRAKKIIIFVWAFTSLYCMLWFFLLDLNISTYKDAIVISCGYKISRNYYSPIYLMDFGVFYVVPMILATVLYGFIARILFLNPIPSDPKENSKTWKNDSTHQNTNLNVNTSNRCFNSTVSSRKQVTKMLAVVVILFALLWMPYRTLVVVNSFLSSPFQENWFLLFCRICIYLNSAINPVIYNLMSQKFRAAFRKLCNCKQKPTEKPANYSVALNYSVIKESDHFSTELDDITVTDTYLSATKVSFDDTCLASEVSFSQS
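Agonist-mode FDSS calcium read (Ex 480/Em 530, 1 s cycles) in 1536-well TRHR cells with fluo-8 dye, after 10-cycle baseline and 23 nL compound addition; TRH at EC20 (10 nM final) added afterwards for the enhancer phase.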
TRHR PAM: TRH receptor (human) allosteric enhancement | P34981 | TRHR cells, fluo-8 calcium fluorescence, EC20 TRH enhancement | enhancement, % at 2 µM | actives 0.66% (n = 360,000); in the data active means enhancement above about 30%; further: 0% is about no effect
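TRHR-expressing cells loaded with fluo-8 calcium dye were read kinetically (ex 480/em 530) during compound addition, then stimulated with an EC20 of TRH (10 nM final). Enhancement of the Gq-mediated intracellular calcium response was scored.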
D1 antag: blocks dopamine activation of the human D1 receptor | P21728 | HEK293 TREx D1 cells, calcium flux, dopamine EC80; hits give low values | activity change, negative = inhibition, % at 10 µM | actives 3.2% (n = 360,000); in the data active means activity change below about -30%; further: on the % scale 0 is the no-effect control and ±100 the full control effect
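Using tetracycline-induced force-coupled D1 Hek293 cells and a calcium dye, signals were followed for 180 s after compound, then for 180 s after EC80 dopamine, to detect inhibitors.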
* = called active by the depositor; . = no result given; ! = not active in a repeat. Unless noted, no stated cut-off is given here; in the data, active means activation above about 30%; inactive means the rest.

SMILES	D1 ag	D1 potentiator	TRHR ag	TRHR PAM	D1 antag
CCn1cc(/C=C/c2cc[n+](C)cc2)c2ccccc21	69*	-7	-1	8	-9
Cc1c(C(=O)N2CCCCCC2)c(S(=O)(=O)N(Cc2ccccc2)C(C)(C)C)c(C)n1C	1	5	0	5	-13
Cc1cccc(NC(=O)C2CCN(S(=O)(=O)c3ccc4c(c3)CCCN4C(=O)C3CCC3)CC2)c1	2	-6	-1	-8	13
Cc1ccccc1OCC(O)Cn1nnc2ccccc21 (stereo unspecified)	20	-9	-1	-3	-55*
Cc1ccc(C)c(OCCC(=O)OCC(=O)N2CCN(S(=O)(=O)c3ccc(Cl)cc3)CC2)c1	6	3	-1	8	-16
CCOc1ccc(CCNC(=O)c2ccc(C)c(-n3cnc4cccnc43)c2)cc1	-1	-1	0	8	-31*
Cc1ccc(-c2csc(NC(=O)c3c(C)noc3C)n2)cc1	1	5	-1	2	-14
CCCCOc1ccc(C(=O)Nc2cccc(-c3nc4cccnc4s3)c2)cc1	-1	2	0	5	2
Cc1cc(=O)[nH]c(N/N=C/C(C)c2ccccc2)n1 (stereo unspecified)	0	3	0	6	1
O=C(c1ccc([N+](=O)[O-])cc1)N1CCC(n2nnc3cc(F)ccc32)CC1	0	4	0	40*	31
O=C(/C=C/Nc1ccc(F)cc1)c1ccc(Oc2ncccn2)cc1	2	-9	0	4	-41*
C/C=C(\C)CN1CCc2cc(OC)c(OC)cc2C1	9	-4	0	32*	14
COc1ccccc1CNC(=O)CCC1N=C2c3ccccc3N=C(SCc3ccc(C)cc3C)N2C1=O (stereo unspecified)	5	-1	1	-4	4
Cc1ccccc1C(=O)Nc1ccc(C(=O)N/N=C/c2ccc(O)cc2)cc1	0	-9	0	7	0
O=C(c1ccc(COc2ccc(Cl)cc2)o1)N1CCN(Cc2ccc3c(c2)OCO3)CC1	11	-11	2	-7	-43*
O=C(O)c1ccc(/C=C2/SC(=S)N(Cc3ccccc3)C2=O)cc1	2	30*	0	4	2
CCc1cccc(CC)c1NC(=O)c1c(C)oc2ccc(O)c(CN3CCN(C)CC3)c12	-1	0	-1	3	-4
COc1ccc(Br)cc1CN1CCN(Cc2c[nH]c3ccccc23)CC1	38*	-18	3	1	-15
CCOC(=O)C1=C(N)Oc2cc(C)[nH]c(=O)c2C1c1ccncc1 (stereo unspecified)	4	-4	0	-5	9
CCc1ccc(/C=N/NC(=O)c2nnn(-c3nonc3N)c2C(C)C)cc1	142*	22	25	41*	42
Cc1nc2ccc(S(=O)(=O)Nc3ccc(-c4nc5cccnc5s4)cc3)cc2s1	-4	-5	-1	4	-54*
CCCNC(=O)c1ccc(-n2c(-c3ccccc3)cc3c2CCCCC3)cc1	11	-3	1	-7	-19
O=C(Nc1ccc(Cl)cc1)Nc1cc([N+](=O)[O-])ccc1F	12	-4	2	-9	-37*
N#CC(C(=O)NC1CCCCC1)c1nc2ccccc2nc1N1CCN(c2ccccc2F)CC1 (stereo unspecified)	10	-3	1	-5	-35*
CCOc1ccc(/C=N/NC(=O)c2nnn(-c3nonc3N)c2-c2cccs2)cc1	165*	10	1	4	64
SMILES	D1 ag	D1 potentiator	TRHR ag	TRHR PAM	D1 antag
Cn1c(NC(=O)c2cc(-c3ccc4c(c3)OCO4)nc3ccccc23)cc(=O)n(C)c1=O	3	1	0	14	-31*
COc1cc(C(=S)N2CCCCC2)ccc1OCC(=O)Nc1ccccc1Cl	2	0	0	5	4
CN(C)CCCN(C(=O)C1=COCCO1)c1nc2ccc(Br)cc2s1	68*	-3	1	4	-41*
Cc1ccc(NC(=O)NCCN2CCN(c3ccccc3)CC2)cc1Cl	13	-5	-1	13	-16
Cc1ccc(OCCNC(=O)c2cccc(Oc3ccc(C(F)(F)F)cc3[N+](=O)[O-])c2)cc1	44*	-6	2	-9	-4
CC(Oc1ccc(Br)cc1)C(=O)NCC(c1cccs1)N1CCOCC1 (stereo unspecified)	-2	-6	-1	0	2
CNC[C@H](CC1CCCCC1)NC[C@H](Cc1ccccc1)NCCC12CC3CC(CC(C3)C1)C2	32*	4	1	7	8
CCCCN(CC)CCNC(=O)c1cc2c(-c3ccc(Cl)cc3)nn(C)c2s1	66*!	-1	0	-6	6
COc1ccc(OC)c(NC(=O)c2nc(S(=O)(=O)Cc3ccc(F)cc3)ncc2Cl)c1	4	1	-1	-4	-35*
CCCCn1c(=NC(=O)c2cc3ccccc3o2)c(C(=O)OCC)cc2c(=O)n3ccccc3nc21	0	0	-1	5	-7
COc1ccc(C(CNC(=O)c2ccc(Cl)c(S(=O)(=O)N3CCCC3)c2)N2CCCC2)cc1 (stereo unspecified)	6	11	0	-4	5
CN1CCN(CCCC(=O)c2ccc(F)cc2)CC1	0	-3	0	4	-5
CCCCCCCCCC[N+](C)(C)CC/C=C1/c2ccccc2Sc2ccc(Cl)cc21	53*	-4	1	8	6
COc1ccc(OC)c(C(=O)Cn2nnc3ccccc3c2=O)c1	-1	-5	0	39*	1
COc1ccccc1-n1c(=O)n(C)c2c(C(N)=O)nc(-c3cc(OC)c(OC)c(OC)c3)nc21	2	-2	0	-2	6
CC(=O)c1ccc(NC(=O)c2ccc3c(=O)n4c(nc3c2)CCCCC4)cc1	10	-4	0	0	-45*
Cn1cc(/C=C2\SC(=S)N(NC(=O)c3ccccc3)C2=O)c2ccccc21	75*	0	23	0	-12
Cc1cccc(C)c1NC(=O)CNC(=O)c1ccccc1	11	.	1	-4	-31*
Cc1ccc(NC(=O)C(Cc2ccccc2)n2cccc2)cc1C (stereo unspecified)	1	-7	0	-7	-9
CCC1CCCCN1C(=O)COC(=O)c1cc2ccccc2cc1O (stereo unspecified)	15	-9	0	-1	-32*
COc1ccc(C(CCNCc2ccc(F)cc2)c2ccc(F)cc2)cc1 (stereo unspecified)	46*	10	5	1	0
COc1ccc(CN=C2Nc3ccccc3CS2)cc1	11	-7	1	-6	-32*
